Activity calls are given as the source filed them.

A short description of assay [1]: small molecules captured by biotinylated probe aFSTL3 – biochemical, small-molecule microarray, fluorescence 635/667, stem cell growth factor project, primary screen (AID 1064).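 Further: measures binding of the biotinylated anti-FSTL3 antibody to printed compounds.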 Conditions: higher = more signal.
Assay [2] is described as follows: binders from COS7 lysate, DM2A8 probe, primary screen, torsin A project, cell lysate, small-molecule microarray, fluorescence 635/667 (AID 1065). Conditions: higher = more signal, COS7 lysate expressing mutant human TOR1A.
The nature of assay [3]: small molecules captured by biotinylated probe aFGF2 – biochemical, small-molecule microarray, fluorescence 635/667, stem cell growth factor project, primary screen (AID 1067).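 Further: measures binding of biotinylated aFGF2 protein to printed compounds on slides; z-score merges feature fluorescence and signal-to-noise across triplicate slides.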 Particulars: higher = more signal.
Assay [4] in a line: small molecules captured by biotinylated probe aFGF10 – biochemical, small-molecule microarray, fluorescence 635/667, stem cell growth factor project, primary screen (AID 1071).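 Further: score merges 667 nm spot intensity and signal to noise from triplicate slides.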 Conditions: higher = more signal.
Assay [5] deals with Neurogenic locus notch homolog protein 2 (Homo sapiens) (UniProt Q04721). Kind of assay: small molecules binding Notch2 protein – biochemical, small-molecule microarray, 635 nm fluorescence, stem cell growth factors, primary screen (AID 1073). Conditions: higher = more signal.
Assay [6] concerns the target Pro-neuregulin-1, membrane-bound isoform (Homo sapiens) (UniProt Q02297). Kind of assay: small molecules binding neuregulin-1 protein – biochemical, small-molecule microarray, fluorescence 635/667, psychiatric disease protein project, primary screen (AID 1075).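 Further: score combines 667 nm spot fluorescence with signal to noise.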 Conditions: NRG1 binding, 635 nm fluorescence, higher = more signal.
The subject of assay [7] is Neuregulin-1 EGF-like domain. Kind of assay: small molecules binding NRG1 EGF domain – biochemical, small-molecule microarray, 635 nm fluorescence, primary screen (AID 1081).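 Further: binding of the protein to compounds printed on small-molecule microarray slides.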 Conditions: higher = more signal.
Assay [8] can be described thus: FRG1 expression reporter modulators in myotubes – cell-based, C2C12 myotubes, firefly/Renilla luciferase, luminescence, FRG1 inhibition for FSHD, primary screen (AID 1084). Conditions: FRG1 promoter luciferase, higher = more signal, called active from +8 up or from −8 down.
Assay [9] in a line: small molecules captured by biotinylated probe aFST – biochemical, small-molecule microarray, fluorescence 635/667, stem cell growth factor project, primary screen (AID 1086).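 Further: score merges 667 nm fluorescence with signal-to-noise of each printed compound spot.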 Particulars: higher = more signal.
Assay [10] is described as follows: binders of probe aHhip on microarray, primary screen, stem cell growth factor project, biochemical, small-molecule microarray, fluorescence 635/667 (AID 1087).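 Further: score merges spot fluorescence at 667nm with spot signal to noise ratio.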 Particulars: higher = more signal.
The test system of assay [11] is PRMT1 (protein arginine N-methyltransferase 1). Kind of assay: small molecules binding arginine methyltransferase PRMT1 – biochemical, small-molecule microarray, 635 nm fluorescence, primary screen (AID 1088).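 Further: binding of Prmt1 protein to compounds spotted on small-molecule microarray slides.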 Conditions: higher = more signal.
Assay [12] is described as follows: growth effects on S. cerevisiae YJM789 – YJM789 clinical isolate, OD600, 24 h, basal, primary screen (AID 1089).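 Further: growth of clinical yeast isolate S. cerevisiae YJM 789 seeded 1000 cells per well; test concentration not given here.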 Particulars: higher = more signal, called active from +8 up or from −8 down.
A short description of assay [13]: S. pombe growth modifiers, basal conditions – strain 972, OD600, 24 h, no modulator, primary screen (AID 1090).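 Further: basal condition with compound alone and no growth modifier present; test concentration not given here.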 Particulars: S. pombe 972 growth, higher = more signal, called active from +8 up or from −8 down.
Assay [14] in a line: budding yeast growth modifiers under rapamycin – strain BY4716, OD600, 96 h, primary screen (AID 1091). Further: test concentration not given here. Conditions: S. cerevisiae BY4716 + rapamycin, higher = more signal, called active from +8 up or from −8 down.
The target in assay [15] is Torsin-1A-interacting protein 2 (Homo sapiens) (UniProt Q8NFQ8). Kind of assay: small molecules binding lysate-expressed LULL1 – cell lysate, human LULL1 lysate, 635/667 nm fluorescence, primary screen (AID 1092).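 Further: score merges per-feature 667 nm fluorescence with signal-to-noise.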 Conditions: small-molecule microarray, hLULL1 lysate binding, 635 nm fluorescence; higher = more signal.
Assay [16] can be described thus: optical density change of DRC41 E. coli – strain DRC41, OD650, 24 h, E. coli filamentation project, primary screen (AID 1093).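 Further: MC1000 strain lacking acrAB efflux and sulA so SOS filamentation is blocked; test concentration not given here.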 Particulars: E. coli DRC41 growth, higher = more signal, called active from +8 up or from −8 down.
Assay [17] can be described thus: probe aLefty2 binding to arrayed compounds – biochemical, biotinylated probe, 635/667 nm fluorescence, primary screen (AID 1094).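 Further: score merges spot fluorescence near 667 nm with spot signal-to-noise ratio.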 Conditions: small-molecule microarray, higher = more signal.
In assay [18] the test system is Noggin (protein binding on small-molecule microarray). Kind of assay: small molecules binding Noggin protein – biochemical, 635/667 nm fluorescence, primary screen (AID 1095).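 Further: score merges 667 nm feature fluorescence with signal to noise over triplicate slides.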 Particulars: 635 nm fluorescence, higher = more signal.
Assay [19] addresses Neurogenic locus notch homolog protein 3 (Homo sapiens) (UniProt Q9UM47). Kind of assay: small molecules binding NOTCH3 protein – biochemical, 635/667 nm fluorescence, primary screen (AID 1096). Particulars: small-molecule microarray, 635 nm fluorescence, higher = more signal.
A short description of assay [20]: probe aEGFR binding to arrayed compounds – biochemical, biotinylated probe, 635/667 nm fluorescence, primary screen (AID 1097).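 Further: probe is a biotinylated anti-EGFR antibody binding compounds printed on slides; score combines fluorescence near 667 nm and signal to noise of each spot.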 Conditions: small-molecule microarray, higher = more signal.

Neurogenic locus notch homolog protein 2 (Homo sapiens), sequence (Q04721 whole entry, looked up, canonical isoform): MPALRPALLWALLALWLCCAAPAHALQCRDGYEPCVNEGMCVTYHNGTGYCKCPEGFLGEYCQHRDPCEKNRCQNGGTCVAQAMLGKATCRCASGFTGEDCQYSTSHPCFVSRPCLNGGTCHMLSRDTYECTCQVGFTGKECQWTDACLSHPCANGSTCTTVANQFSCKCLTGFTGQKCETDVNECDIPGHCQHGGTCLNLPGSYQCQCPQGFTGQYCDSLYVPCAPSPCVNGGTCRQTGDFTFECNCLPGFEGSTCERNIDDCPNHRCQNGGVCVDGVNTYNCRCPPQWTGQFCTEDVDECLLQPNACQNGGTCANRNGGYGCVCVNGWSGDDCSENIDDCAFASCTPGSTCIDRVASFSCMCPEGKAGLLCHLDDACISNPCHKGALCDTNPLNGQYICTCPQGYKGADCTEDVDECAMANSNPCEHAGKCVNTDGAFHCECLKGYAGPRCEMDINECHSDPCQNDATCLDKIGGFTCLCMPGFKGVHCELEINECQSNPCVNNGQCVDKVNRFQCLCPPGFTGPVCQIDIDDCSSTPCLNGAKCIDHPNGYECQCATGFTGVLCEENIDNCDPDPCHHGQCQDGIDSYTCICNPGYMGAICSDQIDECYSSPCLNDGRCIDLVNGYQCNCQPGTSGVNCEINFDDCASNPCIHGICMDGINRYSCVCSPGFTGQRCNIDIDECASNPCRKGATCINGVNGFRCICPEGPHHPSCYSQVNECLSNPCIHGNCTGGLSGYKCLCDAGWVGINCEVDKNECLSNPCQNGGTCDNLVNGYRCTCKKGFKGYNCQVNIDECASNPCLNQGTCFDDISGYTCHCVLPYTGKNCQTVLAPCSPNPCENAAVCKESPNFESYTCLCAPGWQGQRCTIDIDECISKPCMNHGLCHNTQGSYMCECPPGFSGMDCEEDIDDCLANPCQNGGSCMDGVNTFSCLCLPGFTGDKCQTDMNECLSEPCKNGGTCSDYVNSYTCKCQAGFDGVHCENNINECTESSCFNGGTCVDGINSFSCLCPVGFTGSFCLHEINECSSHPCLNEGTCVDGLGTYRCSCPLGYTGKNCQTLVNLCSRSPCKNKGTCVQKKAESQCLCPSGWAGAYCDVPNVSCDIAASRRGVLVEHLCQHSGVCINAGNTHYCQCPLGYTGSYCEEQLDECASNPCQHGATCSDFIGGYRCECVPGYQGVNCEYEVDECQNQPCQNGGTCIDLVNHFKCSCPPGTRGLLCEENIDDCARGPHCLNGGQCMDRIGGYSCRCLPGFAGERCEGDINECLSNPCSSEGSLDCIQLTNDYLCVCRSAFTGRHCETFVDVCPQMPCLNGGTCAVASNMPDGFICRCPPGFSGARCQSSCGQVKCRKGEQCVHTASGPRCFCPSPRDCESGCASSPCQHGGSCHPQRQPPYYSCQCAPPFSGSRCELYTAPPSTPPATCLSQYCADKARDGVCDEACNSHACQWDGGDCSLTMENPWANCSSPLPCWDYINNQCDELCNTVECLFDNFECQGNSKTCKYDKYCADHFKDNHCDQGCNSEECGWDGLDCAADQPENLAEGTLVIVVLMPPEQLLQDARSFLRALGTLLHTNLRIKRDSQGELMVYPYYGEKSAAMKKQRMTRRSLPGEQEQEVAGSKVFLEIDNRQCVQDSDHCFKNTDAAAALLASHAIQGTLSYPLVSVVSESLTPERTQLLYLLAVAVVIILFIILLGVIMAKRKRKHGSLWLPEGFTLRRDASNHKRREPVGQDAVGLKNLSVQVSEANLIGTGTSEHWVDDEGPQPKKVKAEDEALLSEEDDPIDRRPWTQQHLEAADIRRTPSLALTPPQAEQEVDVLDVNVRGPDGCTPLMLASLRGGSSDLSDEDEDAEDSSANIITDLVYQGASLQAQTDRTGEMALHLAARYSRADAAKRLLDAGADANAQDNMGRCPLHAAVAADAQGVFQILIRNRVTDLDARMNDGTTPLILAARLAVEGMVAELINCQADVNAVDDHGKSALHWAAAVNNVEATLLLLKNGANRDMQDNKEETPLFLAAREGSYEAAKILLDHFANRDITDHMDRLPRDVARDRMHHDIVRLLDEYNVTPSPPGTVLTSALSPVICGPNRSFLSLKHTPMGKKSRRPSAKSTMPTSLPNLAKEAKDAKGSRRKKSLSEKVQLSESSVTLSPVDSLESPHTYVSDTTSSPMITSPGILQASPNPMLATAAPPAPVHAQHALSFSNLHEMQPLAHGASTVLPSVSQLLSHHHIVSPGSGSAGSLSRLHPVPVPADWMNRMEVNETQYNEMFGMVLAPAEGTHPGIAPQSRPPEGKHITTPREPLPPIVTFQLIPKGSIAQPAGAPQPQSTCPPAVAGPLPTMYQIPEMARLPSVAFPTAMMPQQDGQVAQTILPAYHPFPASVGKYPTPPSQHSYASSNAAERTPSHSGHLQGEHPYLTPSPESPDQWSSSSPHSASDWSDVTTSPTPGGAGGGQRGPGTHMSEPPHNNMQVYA
Pro-neuregulin-1, membrane-bound isoform (Homo sapiens), sequence (Q02297 whole entry, looked up, the tested form may be a part, canonical isoform): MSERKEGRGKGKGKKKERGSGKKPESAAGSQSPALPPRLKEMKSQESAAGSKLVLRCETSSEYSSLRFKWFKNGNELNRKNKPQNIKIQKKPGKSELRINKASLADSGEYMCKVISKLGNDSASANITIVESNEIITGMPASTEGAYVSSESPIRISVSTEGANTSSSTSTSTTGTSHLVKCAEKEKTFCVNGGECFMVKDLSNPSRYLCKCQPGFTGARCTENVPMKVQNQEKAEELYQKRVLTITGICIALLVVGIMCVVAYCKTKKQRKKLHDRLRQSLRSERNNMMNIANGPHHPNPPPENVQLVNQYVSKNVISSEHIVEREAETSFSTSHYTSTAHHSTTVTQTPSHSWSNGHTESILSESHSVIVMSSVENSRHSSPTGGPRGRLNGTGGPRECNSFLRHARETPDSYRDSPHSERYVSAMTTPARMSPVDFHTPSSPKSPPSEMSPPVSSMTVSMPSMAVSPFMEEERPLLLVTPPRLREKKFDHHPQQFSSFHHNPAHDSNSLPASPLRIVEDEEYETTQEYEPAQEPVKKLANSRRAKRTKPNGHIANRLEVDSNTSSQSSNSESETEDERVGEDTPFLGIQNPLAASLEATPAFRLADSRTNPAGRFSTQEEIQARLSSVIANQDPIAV
Torsin-1A-interacting protein 2 (Homo sapiens), sequence (Q8NFQ8 whole entry, looked up): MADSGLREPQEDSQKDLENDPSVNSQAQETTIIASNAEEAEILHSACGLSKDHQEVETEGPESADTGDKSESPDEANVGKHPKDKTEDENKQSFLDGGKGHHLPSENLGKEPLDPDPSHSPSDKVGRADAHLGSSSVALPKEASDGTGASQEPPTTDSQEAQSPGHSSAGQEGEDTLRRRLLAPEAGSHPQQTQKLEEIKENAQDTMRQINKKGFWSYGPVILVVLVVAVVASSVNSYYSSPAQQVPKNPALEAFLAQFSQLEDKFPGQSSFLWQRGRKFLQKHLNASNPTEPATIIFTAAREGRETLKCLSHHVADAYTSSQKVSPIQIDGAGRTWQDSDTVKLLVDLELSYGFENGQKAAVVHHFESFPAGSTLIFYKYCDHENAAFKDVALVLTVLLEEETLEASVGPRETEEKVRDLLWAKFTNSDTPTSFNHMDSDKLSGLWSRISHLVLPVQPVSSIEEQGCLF

For the molecule `[N-]=[N+]=NCc1ccccc1C[C@]1(C(=O)NCC(O)CO)N=C(c2ccc(OCCCO)cc2)O[C@H]1c1ccccc1` (stereo not given in full), the composite z-score in [1] is 0.881; in [2], 0.34; in assay [3], -0.0039; in assay [4], -0.48; in [5], -0.316; in [6], 0.958. Besides, the composite z-score in assay [7] was 0.849; in assay [9], 0.506; in assay [10], 0.158; in [11], -0.434; in assay [15], 2.62; in assay [17], 0.38. In addition, the composite z-score in [18] was -0.918; in assay [19], -1.29; in assay [20] it was -0.0758. The z-score in [8] is -0.938 (inactive); in [12], -0.0234 (inactive); in assay [13], 0.559 (inactive); in [14], -1.04 (inactive); in assay [16], 0.478 (inactive).
As to `O=C1C2C=CC(C(O)c3ccc(F)cc3)N(Nc3ccccc3F)C2C(=O)N1c1ccccc1` (stereo not given), the composite z-score is 0.185 in assay [1]; -0.333 in assay [2]; 0.124 in assay [3]; 0.439 in [4]; 1.16 in assay [5]; 1.99 in assay [6]. Also, the composite z-score in assay [7] amounted to 1.23; in [9], 0.886; in [10] it was 0.21; in [11], 0.778; in assay [15], 3.48; in assay [17], 0.0224. For the same molecule, the figures for the composite z-score in [18], in [19] and in assay [20] were -0.503, 1.13 and -0.0549, respectively. The z-score in assay [8] is -1.43 (inactive); in assay [12], 0.105 (inactive); in assay [13], -0.268 (inactive); in assay [14] it was 0.0787 (inactive); in assay [16], -0.42 (inactive).
Take `COCCOC(=O)N1C(=O)[C@@]2(c3cc(C#CCCO)ccc31)[C@H](C(=O)N1CCc3cc(OC)c(OC)cc3C1)[C@H]1C(=O)O[C@H](c3ccccc3)[C@H](c3ccccc3)N1[C@@H]2c1ccc(O)cc1`: the composite z-score was -0.239 in [1]; 0.761 in [2]; 0.0106 in assay [3]; 0.393 in assay [4]; 1.15 in assay [5]; 1.46 in assay [6]. The composite z-score in assay [7] was 1.32; in [9], 0.239; in assay [10], -0.0645; in assay [11], 1.54; in assay [15], 2.55; in assay [17], 0.0262. Further, the composite z-score is 1.07 in assay [18], 1.08 in [19] and -0.0191 in [20]. In addition, the z-score was 0.897 (inactive) in [8]; 1.42 (inactive) in [12]; 0.0725 (inactive) in assay [13]; 1.8 (inactive) in assay [14]; 0.199 (inactive) in assay [16].
For `COC(=O)[C@@]1(Cc2ccc(OC)cc2)[C@H]2c3cc(C(=O)N(C)C)n(Cc4cccc5ccccc45)c3C[C@H]2CN1C(=O)c1ccccc1`, the composite z-score in assay [1] was -0.193; in [2], 1.16; in [3], 0.118; in assay [4] it was 1.15; in [5] it was 1.27; in assay [6] it was 1.79. Further, the composite z-score was determined as 1.36 in [7]; 1.33 in assay [9]; 0.534 in assay [10]; 0.219 in assay [11]; 2.78 in [15]; 1.07 in assay [17]. The composite z-score in assay [18] was 0.841; in assay [19] it was 0.481; in assay [20], 0.92. Moreover, the z-score is 0.189 (inactive) in [8]; -0.386 (inactive) in assay [12]; 0.514 (inactive) in [13]; 1.46 (inactive) in [14]; -0.223 (inactive) in assay [16].
Turning to `COc1ccc([Si](C)(C)[C@H]2[C@H](CC(=O)N3Cc4ccccc4C[C@H]3CO)O[C@@]3(C(=O)N(Cc4ccc(N5CCC5=O)cc4)c4ccccc43)[C@@H]2C)cc1`, the composite z-score in assay [1] was determined as 0.061; in [2] it was 0.859; in assay [3], 0.0967; in [4], 0.265; in assay [5], 0.198; in assay [6], 1.08. Moreover, the composite z-score in assay [7] was determined as 1.2; in [9] it was 0.983; in [10] it was 0.115; in assay [11] it was 1.54; in [15] it was 2.6; in assay [17] it was 0.148. Also, the composite z-score is 1.57 in assay [18], 1.14 in assay [19] and 0.0321 in assay [20]. Also, the z-score is -4.57 (inactive) in assay [8]; -1.57 (inactive) in [12]; 0.52 (inactive) in assay [13]; 0.98 (inactive) in assay [14]; 1.65 (inactive) in [16].
Consider `CC(C)N1C(=O)[C@@]2(Cc3ccccc31)c1ccccc1C(=O)N(C1CCCCC1)[C@H]2c1ccc(CO)cc1`, for which the composite z-score in assay [1] was -0.302; in assay [2] it was -0.0937; in assay [3] it was -0.132; in assay [4], 0.397; in assay [5] it was 0.184; in assay [6], 0.452. The composite z-score is 1.24 in [7]; -0.123 in [9]; -0.296 in [10]; 1.56 in assay [11]; 2.01 in [15]; -0.132 in assay [17]. In addition, the composite z-score in assay [18] was 0.79; in [19], 0.79; in [20], 0.0117. In addition, the z-score is 0.0117 (inactive) in assay [8]; -0.0915 (inactive) in assay [12]; -0.34 (inactive) in assay [13]; -2.58 (inactive) in assay [14]; -1.61 (inactive) in assay [16].
With `COC(=O)[C@@]1(Cc2ccccc2)[C@H]2c3cc(C(=O)N4CCCC4)n(CC4CC4)c3C[C@H]2CN1C(=O)c1ccccc1`, the composite z-score in assay [1] was found to be 0.963; in [2], 0.365; in [3], 0.424; in [4], 0.703; in assay [5] it was 1.6; in assay [6], 1.64. Besides, the composite z-score in assay [7] stood at 1.14; in assay [9] it was 2.15; in assay [10], 0.337; in assay [11] it was 1.21; in assay [15] it was 3.32; in assay [17], 0.508. For the same molecule, the composite z-score in assay [18] is 0.294; in [19], 1.05; in assay [20] it was 0.776. Moreover, the z-score in assay [8] was 0.692 (inactive); in assay [12], 0.0645 (inactive); in [13], 0.513 (inactive); in [14] it was 0.667 (inactive); in assay [16] it was -0.887 (inactive).
As to `C=CC[C@@]1(C(N)=O)N=C(c2ccc(OCCCO)cc2)O[C@@H]1c1ccccc1CN=[N+]=[N-]`, the composite z-score in assay [1] was 0.626; in assay [2] it was -0.41; in assay [3] it was -0.0193; in [4] it was 0.291; in [5], 0.77; in assay [6] it was 2.17. Besides, the composite z-score in [7] was found to be 1.41; in [9], 1.19; in [10], 0.0053; in assay [11], 0.867; in assay [15], 3.77; in [17], 0.444. In addition, the values for the composite z-score in assay [18], in [19] and in assay [20] were 0.174, 0.638 and 0.0651, respectively. Further, the z-score is 2.94 (inactive) in [8]; -0.884 (inactive) in [12]; -0.398 (inactive) in [13]; -0.512 (inactive) in assay [14]; 0.0086 (inactive) in assay [16].
With `O=C(C1N=C(c2ccc(OCCCO)cc2)N(c2ccccc2)O1)N1CCOCC1` (stereo not given), the composite z-score in assay [1] is -0.428; in assay [2], 0.267; in assay [3], 0.0646; in assay [4] it was 1.28; in assay [5], 1.45; in assay [6], 1.27. The composite z-score in assay [7] was 0.336; in assay [9], 0.974; in assay [10] it was -0.113; in assay [11], 1.55; in assay [15], 2.22; in assay [17] it was -0.134. Besides, the composite z-score in assay [18] was found to be 1.53; in assay [19] it was 1.09; in assay [20] it was 0.184. The z-score was 2.27 (inactive) in assay [8]; -0.867 (inactive) in assay [12]; -0.992 (inactive) in [13]; -0.566 (inactive) in assay [14]; 1.75 (inactive) in assay [16].

For the origin of these results see PubChem BioAssay.
